Reference: PubChem BioAssay
Several values for one entry are separate records, joined by “and”; a condition that tells them apart may be missing. Identical values can stand only once. More than one record can exist for a structure, and the calls need not agree. Activity calls are given as the source filed them.

Legend:
[1] = system: PRMT1 (protein arginine N-methyltransferase 1); test: small molecules binding arginine methyltransferase PRMT1 – biochemical, small-molecule microarray, 635 nm fluorescence, primary screen (AID 1088); conditions: higher = more signal;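 note: binding of Prmt1 protein to compounds spotted on small-molecule microarray slides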
[2] = growth effects on S. cerevisiae YJM789 – YJM789 clinical isolate, OD600, 24 h, basal, primary screen (AID 1089); conditions: higher = more signal, called active from +8 up or from −8 down;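 note: growth of clinical yeast isolate S. cerevisiae YJM 789 seeded 1000 cells per well; test concentration not given here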
[3] = S. pombe growth modifiers, basal conditions – strain 972, OD600, 24 h, no modulator, primary screen (AID 1090);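 note: basal condition with compound alone and no growth modifier present; test concentration not given here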; conditions: S. pombe 972 growth, higher = more signal, called active from +8 up or from −8 down
[4] = budding yeast growth modifiers under rapamycin – strain BY4716, OD600, 96 h, primary screen (AID 1091); note: test concentration not given here; conditions: S. cerevisiae BY4716 + rapamycin, higher = more signal, called active from +8 up or from −8 down
[5] = target: Torsin-1A-interacting protein 2 (Homo sapiens) (UniProt Q8NFQ8); test: small molecules binding lysate-expressed LULL1 – cell lysate, human LULL1 lysate, 635/667 nm fluorescence, primary screen (AID 1092); conditions: small-molecule microarray, hLULL1 lysate binding, 635 nm fluorescence; higher = more signal;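 note: probe is lysate of COS7 cells overexpressing human LULL1; score merges per-feature 667 nm fluorescence with signal-to-noise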
Chain of Torsin-1A-interacting protein 2 (Homo sapiens) (Q8NFQ8 whole entry, looked up): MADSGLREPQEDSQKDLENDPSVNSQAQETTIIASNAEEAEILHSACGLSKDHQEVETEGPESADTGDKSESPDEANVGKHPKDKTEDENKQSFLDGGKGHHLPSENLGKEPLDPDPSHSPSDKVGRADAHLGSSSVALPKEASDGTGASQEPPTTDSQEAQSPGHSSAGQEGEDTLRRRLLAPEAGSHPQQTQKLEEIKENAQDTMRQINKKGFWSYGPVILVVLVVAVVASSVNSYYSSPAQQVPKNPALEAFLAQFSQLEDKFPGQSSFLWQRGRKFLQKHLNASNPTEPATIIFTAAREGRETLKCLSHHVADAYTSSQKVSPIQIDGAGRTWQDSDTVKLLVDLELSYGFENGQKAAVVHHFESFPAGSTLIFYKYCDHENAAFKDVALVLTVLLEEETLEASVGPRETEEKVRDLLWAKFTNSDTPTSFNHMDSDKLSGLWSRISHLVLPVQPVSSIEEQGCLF

[6] = optical density change of DRC41 E. coli – strain DRC41, OD650, 24 h, E. coli filamentation project, primary screen (AID 1093);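 note: MC1000 strain lacking acrAB efflux and sulA so SOS filamentation is blocked; test concentration not given here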; conditions: E. coli DRC41 growth, higher = more signal, called active from +8 up or from −8 down
[7] = probe aLefty2 binding to arrayed compounds – biochemical, biotinylated probe, 635/667 nm fluorescence, primary screen (AID 1094); conditions: small-molecule microarray, higher = more signal;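 note: score merges spot fluorescence near 667 nm with spot signal-to-noise ratio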
[8] = system: Noggin (protein binding on small-molecule microarray); test: small molecules binding Noggin protein – biochemical, 635/667 nm fluorescence, primary screen (AID 1095); conditions: 635 nm fluorescence, higher = more signal;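 note: score merges 667 nm feature fluorescence with signal to noise over triplicate slides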
[9] = target: Neurogenic locus notch homolog protein 3 (Homo sapiens) (UniProt Q9UM47); test: small molecules binding NOTCH3 protein – biochemical, 635/667 nm fluorescence, primary screen (AID 1096); conditions: small-molecule microarray, 635 nm fluorescence, higher = more signal
Chain of Neurogenic locus notch homolog protein 3 (Homo sapiens) (Q9UM47 whole entry, looked up): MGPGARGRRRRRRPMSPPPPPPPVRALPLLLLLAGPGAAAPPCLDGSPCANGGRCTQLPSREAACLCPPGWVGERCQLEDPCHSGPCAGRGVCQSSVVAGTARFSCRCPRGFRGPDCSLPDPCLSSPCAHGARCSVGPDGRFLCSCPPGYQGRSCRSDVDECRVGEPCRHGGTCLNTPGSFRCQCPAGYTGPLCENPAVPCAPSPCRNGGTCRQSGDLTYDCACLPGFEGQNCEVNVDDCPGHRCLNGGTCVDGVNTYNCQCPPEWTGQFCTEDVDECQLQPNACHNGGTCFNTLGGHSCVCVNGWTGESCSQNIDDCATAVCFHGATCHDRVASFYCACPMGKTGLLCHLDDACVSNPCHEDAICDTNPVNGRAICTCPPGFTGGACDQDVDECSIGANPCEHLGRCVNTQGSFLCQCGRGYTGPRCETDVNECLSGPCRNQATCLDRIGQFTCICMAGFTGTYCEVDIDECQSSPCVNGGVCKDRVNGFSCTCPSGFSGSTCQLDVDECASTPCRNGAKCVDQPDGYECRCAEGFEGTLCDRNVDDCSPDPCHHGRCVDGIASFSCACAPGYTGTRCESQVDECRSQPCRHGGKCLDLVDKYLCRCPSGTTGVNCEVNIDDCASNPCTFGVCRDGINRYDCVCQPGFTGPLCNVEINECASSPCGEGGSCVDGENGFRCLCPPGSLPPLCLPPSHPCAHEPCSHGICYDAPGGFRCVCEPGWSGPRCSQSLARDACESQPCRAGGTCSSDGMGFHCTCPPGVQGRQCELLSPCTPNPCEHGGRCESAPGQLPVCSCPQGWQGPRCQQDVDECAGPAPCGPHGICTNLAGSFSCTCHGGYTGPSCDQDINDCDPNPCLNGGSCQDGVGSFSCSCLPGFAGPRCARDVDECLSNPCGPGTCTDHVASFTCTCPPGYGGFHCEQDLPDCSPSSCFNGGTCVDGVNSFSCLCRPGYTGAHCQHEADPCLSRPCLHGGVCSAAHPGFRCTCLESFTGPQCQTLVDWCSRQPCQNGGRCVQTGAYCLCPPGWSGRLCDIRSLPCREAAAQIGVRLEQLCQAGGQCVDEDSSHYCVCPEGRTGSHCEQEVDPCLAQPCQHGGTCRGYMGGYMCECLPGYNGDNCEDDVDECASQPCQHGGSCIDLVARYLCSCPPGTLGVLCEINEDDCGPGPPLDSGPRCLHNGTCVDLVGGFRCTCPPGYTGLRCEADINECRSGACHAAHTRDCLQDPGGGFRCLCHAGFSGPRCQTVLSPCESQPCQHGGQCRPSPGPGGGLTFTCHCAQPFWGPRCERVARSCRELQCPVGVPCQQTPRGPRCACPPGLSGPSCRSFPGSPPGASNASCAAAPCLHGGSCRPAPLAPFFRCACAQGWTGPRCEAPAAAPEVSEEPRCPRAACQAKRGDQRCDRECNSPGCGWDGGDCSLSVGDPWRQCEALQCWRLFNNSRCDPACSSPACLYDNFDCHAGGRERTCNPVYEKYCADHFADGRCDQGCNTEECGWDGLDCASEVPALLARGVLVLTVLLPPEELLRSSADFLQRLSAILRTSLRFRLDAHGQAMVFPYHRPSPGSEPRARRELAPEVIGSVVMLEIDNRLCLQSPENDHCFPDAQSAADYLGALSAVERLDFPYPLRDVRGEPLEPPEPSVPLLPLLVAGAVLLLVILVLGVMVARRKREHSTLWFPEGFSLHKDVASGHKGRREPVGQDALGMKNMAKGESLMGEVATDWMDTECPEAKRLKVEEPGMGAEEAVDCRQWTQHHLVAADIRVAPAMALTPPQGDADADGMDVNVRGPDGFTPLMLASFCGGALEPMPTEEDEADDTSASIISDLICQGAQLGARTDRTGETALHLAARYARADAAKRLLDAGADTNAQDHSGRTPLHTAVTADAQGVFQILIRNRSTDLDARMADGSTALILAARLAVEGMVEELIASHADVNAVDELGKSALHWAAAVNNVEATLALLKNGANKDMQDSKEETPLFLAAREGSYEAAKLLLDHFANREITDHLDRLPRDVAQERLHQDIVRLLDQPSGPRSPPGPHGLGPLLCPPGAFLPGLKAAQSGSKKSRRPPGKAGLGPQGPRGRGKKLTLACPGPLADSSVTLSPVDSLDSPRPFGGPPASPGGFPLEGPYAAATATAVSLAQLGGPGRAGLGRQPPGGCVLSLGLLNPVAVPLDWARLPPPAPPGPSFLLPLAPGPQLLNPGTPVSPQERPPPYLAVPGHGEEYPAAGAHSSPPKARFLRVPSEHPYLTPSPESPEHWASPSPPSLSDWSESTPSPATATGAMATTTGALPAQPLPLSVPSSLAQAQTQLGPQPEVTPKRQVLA

[10] = probe aEGFR binding to arrayed compounds – biochemical, biotinylated probe, 635/667 nm fluorescence, primary screen (AID 1097); conditions: small-molecule microarray, higher = more signal;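 note: probe is a biotinylated anti-EGFR antibody binding compounds printed on slides; score combines fluorescence near 667 nm and signal to noise of each spot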
[11] = system: Plasmodium falciparum Sir2 (PF13_0152, Sir2A); test: Plasmodium falciparum Sir2A binding compounds – biochemical, small-molecule microarray, 635 nm fluorescence, primary screen (AID 1098); conditions: fluorescence 635 nm, higher = more signal;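 note: score merges spot fluorescence intensity with its signal-to-noise ratio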
[12] = probe aDKK1 binding to arrayed compounds – biochemical, biotinylated probe, 635/667 nm fluorescence, primary screen (AID 1099); conditions: small-molecule microarray, higher = more signal;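 note: score merges 667nm spot fluorescence with signal to noise across triplicate slides; reference of the scale not given here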
[13] = probe aCHRDL2 binding to arrayed compounds – biochemical, biotinylated probe, 635/667 nm fluorescence, primary screen (AID 1100); conditions: small-molecule microarray, higher = more signal
[14] = change in splice reporter luminescence, either direction, cell-based, HEK293, spliceosome inhibition project, primary screen (AID 1101); conditions: HEK293 splicing luciferase reporter, 24 h, higher = more signal, called active from +8 up or from −8 down;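 note: HEK293 cells carrying a splicing-competent luciferase reporter gene; test concentration not given here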
[15] = target: Fibroblast growth factor 10 (Homo sapiens) (UniProt O15520); test: compounds binding fibroblast growth factor 10 – biochemical, small-molecule microarray, 635 nm fluorescence, primary screen (AID 1102); conditions: FGF10 binding, fluorescence 635 nm, higher = more signal
Chain of Fibroblast growth factor 10 (Homo sapiens) (O15520 whole entry, looked up): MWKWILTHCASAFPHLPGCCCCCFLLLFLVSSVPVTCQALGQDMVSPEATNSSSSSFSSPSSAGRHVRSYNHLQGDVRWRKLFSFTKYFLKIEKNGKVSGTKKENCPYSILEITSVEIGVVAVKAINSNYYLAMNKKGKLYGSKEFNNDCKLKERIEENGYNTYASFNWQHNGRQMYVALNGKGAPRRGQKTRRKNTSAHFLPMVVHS

[16] = system: glycogen synthase kinase-3 (GSK3A per assay name; protocol says GSK3B); test: compounds binding glycogen synthase kinase-3 – biochemical, small-molecule microarray, 635 nm fluorescence, GSK3A, primary screen (AID 1103); conditions: fluorescence 635 nm, higher = more signal; note: the record names both GSK3A and GSK3B
[17] = target: Epidermal growth factor receptor (Homo sapiens) (UniProt P00533); test: compounds binding epidermal growth factor receptor – biochemical, small-molecule microarray, 635 nm fluorescence, primary screen (AID 1104); conditions: EGFR binding, higher = more signal;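 note: score merges 667 nm emission intensity with spot signal to noise over triplicate slides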
Chain of Epidermal growth factor receptor (Homo sapiens) (P00533 whole entry, looked up): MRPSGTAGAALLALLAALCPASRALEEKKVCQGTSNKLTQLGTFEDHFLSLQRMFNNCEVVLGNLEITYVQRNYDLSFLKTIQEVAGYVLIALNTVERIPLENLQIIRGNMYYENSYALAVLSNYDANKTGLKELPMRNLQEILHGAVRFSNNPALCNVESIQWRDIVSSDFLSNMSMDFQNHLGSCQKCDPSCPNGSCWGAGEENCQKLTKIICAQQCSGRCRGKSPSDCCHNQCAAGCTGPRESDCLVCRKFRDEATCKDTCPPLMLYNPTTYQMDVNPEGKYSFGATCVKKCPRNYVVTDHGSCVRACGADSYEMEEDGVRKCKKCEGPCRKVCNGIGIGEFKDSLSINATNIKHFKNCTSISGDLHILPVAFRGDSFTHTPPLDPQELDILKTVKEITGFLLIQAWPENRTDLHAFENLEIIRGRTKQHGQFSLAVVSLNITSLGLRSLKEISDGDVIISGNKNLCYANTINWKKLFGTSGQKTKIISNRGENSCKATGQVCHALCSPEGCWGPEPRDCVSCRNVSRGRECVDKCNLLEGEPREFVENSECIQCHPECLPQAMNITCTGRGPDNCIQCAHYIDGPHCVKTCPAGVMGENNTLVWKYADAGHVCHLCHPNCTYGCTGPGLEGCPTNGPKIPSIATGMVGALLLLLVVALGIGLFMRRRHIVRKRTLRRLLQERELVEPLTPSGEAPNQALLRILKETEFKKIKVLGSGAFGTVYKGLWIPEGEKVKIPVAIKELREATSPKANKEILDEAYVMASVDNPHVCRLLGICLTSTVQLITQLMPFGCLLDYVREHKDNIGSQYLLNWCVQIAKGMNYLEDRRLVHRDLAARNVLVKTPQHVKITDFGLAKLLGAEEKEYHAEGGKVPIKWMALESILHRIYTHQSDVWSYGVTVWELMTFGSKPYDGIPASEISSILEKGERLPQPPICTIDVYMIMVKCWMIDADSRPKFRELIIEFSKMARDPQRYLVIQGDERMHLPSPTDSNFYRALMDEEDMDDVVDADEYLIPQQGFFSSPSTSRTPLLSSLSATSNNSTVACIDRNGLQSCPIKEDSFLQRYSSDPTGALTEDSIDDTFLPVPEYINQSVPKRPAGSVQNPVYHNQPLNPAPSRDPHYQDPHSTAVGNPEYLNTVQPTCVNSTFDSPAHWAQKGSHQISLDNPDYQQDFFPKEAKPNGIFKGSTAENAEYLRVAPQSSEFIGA

[18] = target: Follistatin-related protein 3 (Homo sapiens) (UniProt O95633); test: compounds binding follistatin-related protein 3 – biochemical, small-molecule microarray, 635 nm fluorescence, primary screen (AID 1105); conditions: FSTL3 binding, higher = more signal;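 note: score merges emission near 667 nm and signal to noise per printed spot across three slides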
Chain of Follistatin-related protein 3 (Homo sapiens) (O95633 whole entry, looked up): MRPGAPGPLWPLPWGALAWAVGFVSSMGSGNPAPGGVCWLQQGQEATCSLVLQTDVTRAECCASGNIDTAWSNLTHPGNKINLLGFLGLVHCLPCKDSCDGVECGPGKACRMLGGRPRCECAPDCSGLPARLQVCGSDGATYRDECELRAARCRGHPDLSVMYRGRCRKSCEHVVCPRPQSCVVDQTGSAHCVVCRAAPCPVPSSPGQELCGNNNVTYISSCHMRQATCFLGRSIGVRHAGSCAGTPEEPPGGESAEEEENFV

[19] = target: Dickkopf-related protein 1 (Homo sapiens) (UniProt O94907); test: small molecules binding DKK1 protein – biochemical, small-molecule microarray, 635 nm fluorescence scan, primary screen (AID 1106); conditions: higher = more signal;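 note: score merges emission near 667 nm with signal to noise over three replicate slides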
Chain of Dickkopf-related protein 1 (Homo sapiens) (O94907 whole entry, looked up): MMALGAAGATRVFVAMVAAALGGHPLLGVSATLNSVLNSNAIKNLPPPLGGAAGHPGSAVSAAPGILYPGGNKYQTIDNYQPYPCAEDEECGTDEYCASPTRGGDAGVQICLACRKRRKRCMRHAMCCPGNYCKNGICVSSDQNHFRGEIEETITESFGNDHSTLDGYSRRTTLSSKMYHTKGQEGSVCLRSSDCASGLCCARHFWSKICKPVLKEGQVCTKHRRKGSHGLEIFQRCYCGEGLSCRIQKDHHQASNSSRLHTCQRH

[20] = system: Inhibin beta A chain (activin A); test: small molecules binding activin A – biochemical, small-molecule microarray, 635 nm fluorescence scan, primary screen (AID 1107); conditions: INHBA, higher = more signal;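 note: mouse activin A protein probed at 4.33 µg/mL on printed slides; score merges bound-protein fluorescence near 667 nm with spot signal-to-noise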

Structure (SMILES)	composite z-score [1]	z-score [2]	z-score [3]	z-score [4]	composite z-score [5]	z-score [6]	composite z-score [7]	composite z-score [8]	composite z-score [9]	composite z-score [10]	composite z-score [11]	composite z-score [12]	composite z-score [13]	z-score [14]	composite z-score [15]	composite z-score [16]	composite z-score [17]	composite z-score [18]	composite z-score [19]	composite z-score [20]
CC(C)[Si]1(C(C)C)OCc2cc(CCCc3cc4c(c(CCc5ccccc5)n3)[Si](C(C)C)(C(C)C)OC4)nc(CCc3ccccc3)c21	0.393 and 0.722	0.873 (inactive) and 0.702 (inactive)	-19.7 (active) and 0.733 (inactive)	-1.25 (inactive) and 0.323 (inactive)	0.227 and 0.364	2.13 (inactive) and -1.16 (inactive)	-0.128 and -0.0479	-0.0022 and 0.42	-0.604 and 0.721	-0.157 and -0.0594	-1.24 and 0.202	-0.181 and -0.246	0.057 and -0.55	-1.52 (inactive) and 0.459 (inactive)	-0.0405 and 0.57	-0.0221 and 0.559	0.327 and 0.456	-0.291 and 0.745	-0.106 and 0.458	0.557 and 0.0127
CC(CO)N1C(=O)[C@@H]2C3C(=O)OCCC=C[C@H]3OC23C=CCN(Cc2ccccc2)C(=O)[C@@H]13 (stereo not given in full)	-0.477 and -0.385	0.814 (inactive) and -0.448 (inactive)	-0.326 (inactive) and -1.08 (inactive)	1.53 (inactive) and -0.42 (inactive)	1.16 and 0.0845	1.3 (inactive) and 1.67 (inactive)	-0.0216 and -0.0449	-1.05 and -0.529	-0.36 and -0.377	-0.196 and -0.221	1.15 and 0.52	-0.2 and -0.173	0.139 and 0.407	-0.379 (inactive) and -0.024 (inactive)	-0.602 and -0.115	-0.491 and -0.648	-0.91 and -1.81	-0.771 and -1.06	-1.02 and -0.657	1.24 and -0.563
COc1ccc(-c2ccc3c(n2)CCCN3CC(O)CN2CCCc3nc(-c4ccc(Br)cc4)ccc32)cc1 (stereo not given)	1.47 and -0.0348	0.0467 (inactive) and -0.621 (inactive)	-0.665 (inactive) and 0.124 (inactive)	-2.52 (inactive) and -1.64 (inactive)	1.24 and 0.778	0.0393 (inactive) and 0.816 (inactive)	0.351 and 0.141	0.348 and 0.245	0.877 and 0.491	0.181 and 0.106	1.01 and 0.727	0.507 and 0.293	0.0498 and 0.803	0.0317 (inactive) and -0.356 (inactive)	0.829 and 0.6	0.682 and 0.382	0.476 and 0.459	0.868 and 0.601	0.372 and 0.291	1.33 and -1.05
C=CCN(C(=O)C(c1cccs1)N(C(=O)/C=C\C(=O)O)c1c(Cl)cccc1CO)C(C)(C)C (stereo not given)	-0.971 and -0.911	-0.0947 (inactive) and -0.689 (inactive)	-0.588 (inactive) and -0.587 (inactive)	-0.351 (inactive) and -0.595 (inactive)	-0.586 and 0.277	-0.717 (inactive) and -1.18 (inactive)	0.0765 and 0.231	-3.47 and -2.85	-1.89 and -1.83	-0.309 and -0.338	1.25 and -0.0135	0.352 and 0.285	1.38 and 1.31	-0.321 (inactive) and -0.297 (inactive)	-2.54 and -1.41	-2.14 and -1.33	-2.12 and -2.63	-2.45 and -2.23	-3.69 and -3.04	-3.4 and -1.92
Cc1cc2c(nc1C)CCCN2CC(O)CN1CCCc2nc(-c3ccc(Br)cc3)ccc21 (stereo not given)	1.55 and 1.54	0.612 (inactive) and 1.25 (inactive)	-3.62 (inactive) and -0.716 (inactive)	-1.15 (inactive) and -0.578 (inactive)	1.25 and 1.75	-0.804 (inactive) and 0.109 (inactive)	0.467 and 0.823	1.02 and 0.741	1.1 and 1.11	0.304 and 0.48	1.16 and 0.822	0.116 and 1.46	0.334 and 0.608	-0.605 (inactive) and -0.58 (inactive)	1.21 and 1.31	1.29 and 1.14	0.852 and 1.05	1.43 and 1.25	1.06 and 1.08	1.33 and 1.31
O=C1[C@H]2[C@H]3[C@H](O)[C@H](O)CC(=NOCc4ccccc4)[C@H]3CC[C@H]2C(=O)N1Cc1ccccc1	-1	-2.04 (inactive)	-2.07 (inactive)	-1.04 (inactive)	-0.336	0.582 (inactive)	-0.234	0.439	0.273	-0.126	0.424	-0.276	-0.476	-2.42 (inactive)	0.185	-0.601	0.486	0.606	0.737	-0.201
CCOC(=O)C[C@H]1[C@H](OC(=O)c2ccccc2-c2ccccc2)[C@@H](NC(=O)c2ccccc2)c2cc(OCCCO)ccc2N1C(=O)c1ccc2ccccc2n1	-0.0222 and 1.19	-0.0469 (inactive) and -0.78 (inactive)	-0.19 (inactive) and 0.209 (inactive)	-0.0952 (inactive) and 0.0526 (inactive)	0.549 and 1.01	1.02 (inactive) and -0.728 (inactive)	-0.0437 and 0.0212	0.357 and 0.843	0.481 and 0.737	0.0323 and -0.0815	-0.134 and 0.522	0.298 and -0.106	0.229 and 0.0414	-0.0583 (inactive) and -0.0708 (inactive)	0.97 and 0.586	0.612 and 0.576	0.284 and 0.207	0.47 and 0.8	0.452 and 0.19	0.227 and 0.981
C[C@@]1([C@@H](NC(=O)Cc2ccccc2)c2ccc(-c3ccccc3)cc2)C[C@H]1C1CCCCC1	0.314 and 0.316 and 0.125	0.375 (inactive) and 0.029 (inactive) and 0.56 (inactive)	-6 (inactive) and -0.107 (inactive) and 1.45 (inactive)	-0.167 (inactive) and 0.998 (inactive) and 2.36 (inactive)	-0.331 and 2.71 and 2.97	-1.16 (inactive) and -0.413 (inactive) and -1.74 (inactive)	0.586 and 1.19 and -0.294	-0.0626 and -0.481 and -0.08	0.444 and 0.213 and 0.544	0.0843 and 0.812 and -0.116	0.334 and 0.359 and 0.301	1.14 and 1.83 and -0.112	0.775 and 1.08 and 0.538	-4.09 (inactive) and -1.68 (inactive) and 0.868 (inactive)	0.543 and 0.838 and 0.0825	0.271 and 0.234 and 0.826	-0.0372 and 0.289 and -0.265	-0.008 and -0.172 and 0.156	-0.193 and -0.286 and -0.719	1.3 and 1.08 and 0.556
